Among the data in PubChem BioAssay (Tox21) are Potency values, retold here.

Records with an inconclusive call do not appear. A call without a number means that no potency is given here. Activity calls are given as the source filed them. Calls come from the whole dose curve; as a rule, active = well fitted cell-killing curve with a large enough effect in the repeat runs; inconclusive = weak or mixed curves; inactive = no such curve, though single readings can be large or run the other way.
Potency is the fitted concentration of half-maximal effect.

A short description of the test: qHTS assay for identifying genotoxic compounds that show differential cytotoxicity against isogenic chicken DT40 cell lines with known DNA damage response pathways - Rad54/Ku70 mutant cell line (AID 743015). Note: nearly all actives have a fitted effect of over 60% in size. Conditions: DT40 Rad54/Ku70 mutant viability, CellTiter-Glo, 40 h; series mostly up to 66.8 µM. An excerpt:
National Center for Advancing Translational Sciences [NCATS]
NIH Chemical Genomics Center [NCGC]
U.S. Environmental Protection Agency [EPA]
National Institutes of Environmental Health Sciences [NIEHS]
National Toxicology Program [NTP]
U.S. Food and Drug Administration [FDA]
DNA repair pathways play a critical role in cellular homeostasis by repairing DNA damage induced by endogenous processes and xenobiotics. Isogenic chicken DT40 cell lines deficient in different DNA repair pathways can be used to identify genotoxic compounds and aid in characterizing the nature of the DNA damage induced. Two DNA repair-deficient cell lines with disrupted genes, Rad54/Ku70 or Rev3, were used to screen the Tox21 10K compound library. Possible genotoxicity was based on the presence of a significant increase in cytotoxicity in one or more of the DNA repair-deficient cell lines compared to that observed in the parental DNA repair-proficient cell line. CellTiter Glo viability assay (Promega, Madison, WI) was used to measure cell viability in these cells after compound treatment. This assay includes the data from the Rad54/Ku70 mutant cell line.
Tox21 Assay Protocol Summary:
300 DT40 mutant cells in 5 uL/well were dispensed into white, solid-bottom 1536-well plates using a Multidrop Combi (ThermoFisher Scientific, Waltham, MA) dispenser. After the assay plates were incubated at 37 C/5% CO2 for approximately 0.5 hour, 23 nL of compounds dissolved in DMSO, positive controls or DMSO only was transferred into the assay plate by a pintool work station (Kalypsys, San Diego, CA). The assay plates were incubated at 37 C/5% CO2 for 40 hours. After 5 uL per well of CellTiter-Glo reagent was added into each well of the assay plates, the plates were incubated for 30 min at room temperature and the luminescence intensity of the plates was measured using a ViewLux (PerkinElmer, Shelton, CT) plate reader.
Turning to `CC(=O)Nc1ccc(C)cc1C`, the Potency entry is “inactive”.

Consider `CCCC(=O)C(=O)O`, for which the Potency result was “inactive”.

For the compound `O=[N+]([O-])c1ccc(Nc2ccc(Nc3ccccc3)c(S(=O)(=O)O)c2)c([N+](=O)[O-])c1`, the Potency result was “inactive”. `Cc1ccc(OC(=O)c2ccccc2O)cc1`: the Potency result was “inactive”.

For `OCCOCC#CCOCCO`, the Potency entry is “inactive”. In the case of `Cc1ccc2c(Br)cc(Br)c(O)c2n1` it was 8.41 µM (active). On to `CCCCCCCC/C=C\CCCCCCCCO`, for which the Potency entry was “inactive”.

With `C(=C\c1ccccc1)/c1ccccc1`, the Potency entry is “inactive”. `CN1CCCC(CC2c3ccccc3Sc3ccccc32)C1` (stereo not given): the Potency is 8.04 µM (active). Consider `CCOC(=O)/C=C/C(=O)OCC`, for which the Potency result is “inactive”.

As to `N#CCCN(CCO)CCO`, the Potency result is “inactive”. With `Cc1cc(=O)c2c(O)c3c(O)cc(=O)c4c3c3c(cc(O)c1c23)C(C)(C)C=4O` the figure was 1.06 µM (active); with `CCC(C)COC(C)=O` (stereo not given), “inactive”. With `CCOC(=O)c1ccc(I)cc1`, the Potency result is “inactive”.

`O=c1[nH]c2ccc(Cl)cc2o1`: the Potency entry is “inactive”. For `CCOC(=O)c1ccc(C#Cc2ccc3c(c2)C(C)(C)CCS3)nc1`, the Potency was 29.8 µM (active).

For the compound `CC[N+](CC)(CCNC(=O)C(=O)NCC[N+](CC)(CC)Cc1ccccc1Cl)Cc1ccccc1Cl`, the Potency result was “inactive”. In the case of `O=C1NC(=O)c2cc([N+](=O)[O-])ccc21` it was “inactive”; in that of `CCC1CO1` (stereo not given), “inactive”; in that of `c1csc(SSc2cccs2)c1`, 10.9 µM (active). As to `Cc1ccco1`, the Potency entry is “inactive”. With `COc1ccccc1N1CCN(CCCCNC(=O)c2ccc(-c3ccc(C(C)=O)cc3)cc2)CC1` the entry was “inactive”; with `CCCCCCCCCCCCCCN(CCO)CCO`, 2.43 µM (active).

Turning to `CC(C)COCC(CN(Cc1ccccc1)c1ccccc1)N1CCCC1` (stereo not given), the Potency was 7.5 µM (active).

Take `CC(C)=CC(=O)C=C(C)C`: the Potency result was “inactive”. For the compound `CCCCCCCCCCC(=O)O`, the Potency result is “inactive”. With `CC1CC(C)C(=O)C1=O` (stereo not given) the entry was “inactive”; with `Cc1c(C)c2c(c(C)c1OC(=O)CCC(=O)OCCO)CC[C@@](C)(CCC[C@H](C)CCC[C@H](C)CCCC(C)C)O2`, 11.9 µM (active); with `CC1CC(OC(=O)C(O)c2ccccc2)CC(C)(C)N1C` (stereo not given), “inactive”. With `Nc1nnc(-c2ccc([N+](=O)[O-])o2)o1` the figure was 19.3 µM (active); with `COc1ccccc1N1CCN(CC(O)COc2cccc3ccccc23)CC1` (stereo not given), 29.8 µM (active); with `O=C1c2ccccc2C(=O)c2c(O)c(O)cc(O)c21`, 48.6 µM (active). In the case of `CN1C[C@H](C(=O)N[C@]2(C)O[C@@]3(O)[C@@H]4CCCN4C(=O)[C@H](Cc4ccccc4)N3C2=O)C[C@@H]2c3cccc4[nH]cc(c34)C[C@H]21` it was 16.8 µM (active); in that of `CC1(C)[C@H](C(=O)O)N2C(=O)C[C@H]2S1(=O)=O`, “inactive”; in that of `COC(=O)CCS`, “inactive”. As to `CCCCCCNC(=O)n1cc(F)c(=O)[nH]c1=O`, the Potency was 11.9 µM (active). In the case of `CCOC(=O)c1ccc(OCCN2C[C@H](O)[C@@H](O)[C@H](O)[C@H]2CO)cc1` it was “inactive”.

Regarding `CC(C)(O)c1ccc(CNC(=O)c2cccnc2Oc2ccc3nonc3c2)cc1`, the Potency is 61.1 µM (active). With `C=C1c2cccc(O)c2C(O)=C2C(=O)[C@]3(O)C(O)=C(C(N)=O)C(=O)[C@@H](N(C)C)[C@@H]3[C@@H](O)[C@H]12` the entry was “inactive”; with `O=C(O)CCc1nc(-c2ccccc2)c(-c2ccccc2)o1`, “inactive”.
